For 91 molecules, inhibition results are on record in PubChem BioAssay AID485344 (National Center for Advancing Translational Sciences (NCATS), 2010).

Values joined by “and” are separate entries in the source; they are usually repeats but may differ in a detail not shown here. Identical values can stand only once. Out of some 340,000 compounds screened, about 6,900 (2%) were called active. Cut-off read from the data, not from the text of the source: active = inhibition above about 30%; inactive = below that, where a call was filed. The entries come from a sample that favours actives as a whole. Some structures have more than one record in an assay (separate samples or runs), and their calls can disagree.

D(2) dopamine receptor (Homo sapiens), sequence (P14416 whole entry, looked up): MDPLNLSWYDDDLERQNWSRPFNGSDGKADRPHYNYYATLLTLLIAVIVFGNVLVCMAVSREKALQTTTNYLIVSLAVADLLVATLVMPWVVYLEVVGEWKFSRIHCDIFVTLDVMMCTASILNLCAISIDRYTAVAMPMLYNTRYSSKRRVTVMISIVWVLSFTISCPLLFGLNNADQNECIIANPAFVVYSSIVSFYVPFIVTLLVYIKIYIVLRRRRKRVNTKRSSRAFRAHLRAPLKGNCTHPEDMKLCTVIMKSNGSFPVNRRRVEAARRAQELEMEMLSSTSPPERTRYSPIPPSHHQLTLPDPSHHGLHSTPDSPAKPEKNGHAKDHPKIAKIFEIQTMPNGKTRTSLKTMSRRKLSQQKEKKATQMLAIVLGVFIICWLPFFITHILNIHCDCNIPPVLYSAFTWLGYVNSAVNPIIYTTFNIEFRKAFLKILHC

This experiment addresses D(2) dopamine receptor (Homo sapiens) (UniProt P14416). As to the kind of experiment: HTS Assay for Allosteric Antagonists of the Human D2 Dopamine Receptor: Primary Screen for Antagonists. Note: 0% is about no effect. To be noted: HEK293 TREx D2 cells, calcium flux, dopamine EC80; at 10 µM; stronger effect = higher value. An outline of the steps:
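Inhibition of EC80 dopamine-driven calcium flux, recorded kinetically, defines activity here; cells are a tetracycline-induced HEK293 T-REx line expressing force-coupled D2.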
(Calcium assays in cells follow changes in intracellular calcium, usually with a dye or a luminescent sensor.)
In the case of `CN(CC(=O)Nc1cccc(F)c1)C(=O)C1CC(=O)N(CCc2ccccc2)C1` (stereo unspecified), the inhibition (as a rule, the change of the read-out against control, counted positive when it falls) is 33.5% (active).

`CCCSc1nsc(N)n1`: the inhibition is -5.55% (inactive).

For `O=C(Cc1cc(=O)[nH][nH]1)N/N=C/c1ccccc1[N+](=O)[O-]`, the inhibition was 11.1% (inactive).

With `O=C(COC(=O)c1ccc2ncsc2c1)Nc1ccc(Cl)cc1`, the inhibition is 18.7% (inactive).

On to `CCc1ccc(S(=O)(=O)Nc2cc3c(cc2N2CCCCC2)n(C)c(=O)c(=O)n3C)cc1`, for which the inhibition is 4.98% (inactive).

For `O=C(CN1C(=O)COc2ccccc21)NCCN1CCc2ccccc2C1`, the inhibition is 9.13% (inactive).

Consider `CCOC(=O)c1ccc(NC(=O)C2CC(=O)Nc3nc4ccccc4n32)cc1` (stereo unspecified), for which the inhibition is -12.3% (inactive).

As for `Cc1ccc(C(=O)OCC(=O)N2CC(C)CC(C)C2)cc1S(=O)(=O)N1CCCCC1` (stereo unspecified), the inhibition is 19.3% (inactive).

As for `O=C(COC(=O)c1cccc(Cl)c1)NC1CCCCCCC1`, the inhibition is 4.87% (inactive).

On to `O=C(C[n+]1ccc2c(c1)nnn2-c1ccccc1)c1ccc(Cl)cc1`, for which the inhibition was 35.8% (active).

For the molecule `CCOc1ccc(S(=O)(=O)NCCC(=O)NCC2CCCO2)cc1` (stereo unspecified), the inhibition is 6.91% (inactive).

As for `COC(=O)c1sc(NC(=O)COC(=O)C2CCC2)c(C(=O)OC)c1C`, the inhibition was 3.68% (inactive).

With `Cc1ccc2oc(=O)c3cnn(CC(=O)N(Cc4ccco4)C4CCCCC4)c3c2c1`, the inhibition was 32.4% (active).

Take `O=C(NCc1ccncc1)c1cccc(NS(=O)(=O)c2ccc(F)c(F)c2)c1`: the inhibition was 26.4% (inactive).

Consider `CC(C(=O)Nc1ccc(S(=O)(=O)N2CCCC2)cc1)N(C)Cc1ccc(F)cc1` (stereo unspecified), for which the inhibition is -65.3% (inactive).

As to `O=C(NNC(=O)c1cc(S(=O)(=O)N2CCCCC2)ccc1Cl)c1ccccc1O`, the inhibition is 9.25% (inactive).

Take `Cc1nnc(SCC(=O)NNC(=O)c2ccc(Cl)cc2)n1CC1CCCO1` (stereo unspecified): the inhibition was -10.1% (inactive).

Consider `OCCC#Cc1ccc(CN2CCN(Cc3ccsc3)C(CCO)C2)cc1` (stereo unspecified), for which the inhibition was 6.27% (inactive).

Regarding `O=C(CCc1ccc(S(=O)(=O)N2CCOCC2)cc1)Nc1ccc2ccccc2c1`, the inhibition was -58.3% (inactive).

Turning to `Cc1ccccc1C(=O)NC(=S)Nc1ccc(N2CCN(C(=O)c3ccccc3)CC2)cc1`, the inhibition was -1.88% (inactive).

Turning to `CC(=O)C[C@@H](O)CC(=O)[C@H]1OC(=O)CCCCCCc2ccccc21`, the inhibition is 3.89% (inactive).

For the molecule `O=C(CNc1ccccc1N1CCCC1=O)Nc1cc(Cl)ccc1-n1cncn1`, the inhibition was 8.23% (inactive).

Turning to `COC(=O)C1=CO[C@@H](O[C@@H]2O[C@H](CO)[C@@H](O)[C@H](O)[C@H]2O)C2C1C[C@H](O)[C@@H]2C` (stereo partly specified), the inhibition was -6.47% (inactive).

Turning to `CC(C)(C)OC(=O)NCCCCCNC(=O)c1nc[nH]c1C(=O)NCc1ccccc1`, the inhibition was 7.02% (inactive).

As to `CCOC(=O)C1=C(COC(=O)[C@H](C)NS(=O)(=O)c2ccccc2F)NC(=O)NC1C` (stereo partly specified), the inhibition is 11% (inactive).

Regarding `O=C(NCCCN1CCOCC1)c1ccc([N+](=O)[O-])cc1[N+](=O)[O-]`, the inhibition was 48.1% (active).

For the molecule `O=c1oc2ccc(C#CC3(O)CCCCC3)cc2cc1-n1cc(-c2ccsc2)nn1`, the inhibition was 2.59% (inactive).

For the molecule `Cc1cc(NC(=O)Nc2ccc(Cl)cc2)n(-c2ccccc2)n1`, the inhibition was 40.6% (active).

For the molecule `OCCC1CN(Cc2cccc(O)c2)CCN1CCc1ccccc1` (stereo unspecified), the inhibition is 54.8% (active).

For `CCC(c1nnc(SCC(=O)NNC(=O)c2ccccc2)n1Cc1ccccc1)N(C)C` (stereo unspecified), the inhibition was -24.9% (inactive).

Turning to `CC1Cc2ccccc2N1S(=O)(=O)c1cccc(C(=O)NCC(c2ccco2)N2CCCC2)c1` (stereo unspecified), the inhibition was -15% (inactive).

On to `O=C(Cn1nnc(-c2ccccc2)n1)NC(=O)NC1CCCC1`, for which the inhibition is -8.79% (inactive).

On to `Cc1cc(NC(=O)Nc2ccccc2)n(-c2ccccc2)n1`, for which the inhibition was 31.4% (active).

For `Cc1noc(C)c1COc1ccccc1C(=O)N(C)CC(=O)Nc1cccc(F)c1`, the inhibition is 6.3% (inactive).

Consider `COc1ccc(Cl)cc1NC(=O)NC(C)C(C)(C)C` (stereo unspecified), for which the inhibition is 34.2% (active).

Regarding `CCCCc1ccc(NC(=O)CN2C(=O)NC(Cc3ccccc3)C2=O)cc1` (stereo unspecified), the inhibition was 16.7% (inactive).

Regarding `C=C(C)CNc1cc(S(=O)(=O)N2CCOCC2)ccc1Oc1ccccc1`, the inhibition was -1.1% (inactive).

Consider `O=C(Nc1cccc(-c2cscn2)c1)C1CCN(Cc2ccsc2)CC1`, for which the inhibition is 48.1% (active).

For `COc1ccc([C@H]2CC(=O)C=C(/C=C/c3ccccc3)C2)cc1`, the inhibition was 11.1% (inactive).

For `O=C(O)C1C2C=CC(C2)C1C(=O)NCc1ccccc1` (stereo unspecified), the inhibition is 3.26% (inactive).

Turning to `CCn1cc(C(=O)N2CCN(C3CCCCC3)CC2)c2cc(OC)c(OC)cc2c1=O`, the inhibition was 2.69% (inactive).

As for `CC(OC(=O)CNC(=O)c1ccc(Cl)c([N+](=O)[O-])c1)C(=O)NCc1ccco1` (stereo unspecified), the inhibition was 26.5% (inactive).

With `COc1ccc(NC(=O)CSc2nc(C)cs2)cc1`, the inhibition was 7.3% (inactive).

With `COCC(=O)Nc1c(C(=O)N2CCCC2)oc2ccccc12`, the inhibition is -20% (inactive).

Regarding `O=C(NC(=S)N1CCN(Cc2ccccc2)CC1)c1ccccc1`, the inhibition was 31.2% (active).

On to `Cc1ccc(S(=O)(=O)N2CCN(c3ccccc3)CC2)cc1C`, for which the inhibition was 26.6% (inactive).

Consider `OC(COCC1COc2ccccc2O1)CN1CCN(c2ccc(F)cc2)CC1` (stereo unspecified), for which the inhibition was 2.02% (inactive).

For `Cn1nc(C(=O)OCC(=O)N(Cc2ccccc2)C(C)(C)C)c2ccccc2c1=O`, the inhibition was -16.5% (inactive).

For `Cc1c(CN2CCC(C)CC2)c(=O)n(-c2ccccc2)n1C`, the inhibition was -7.69% (inactive).

Regarding `CCN(CC)CCNC(=O)CCCCCn1c(=O)[nH]c2cc(C(=O)OC)ccc2c1=O`, the inhibition was -2.71% (inactive).

On to `COc1cccc(C2CC(c3cccs3)=NN2C(=O)CSC2=NCCS2)c1OC` (stereo unspecified), for which the inhibition is 31.4% (active).

Take `CN1CCN(c2ccc(NC(=O)c3ccc4c(c3)OCCO4)cc2Cl)CC1`: the inhibition was -3.57% (inactive).

With `S=C(NN=C1CCN(Cc2ccccc2)CC1)NC1CCCCC1`, the inhibition was 5.59% (inactive).

Turning to `Cc1c(C)c2c(OCC(=O)NCCCO)cc3c(c2oc1=O)CCC(C)(C)O3`, the inhibition is -0.698% (inactive).

As to `Oc1c(CN2CCN(c3ccc(F)cc3)CC2)cc(Cl)c2cccnc12`, the inhibition is 49.1% (active).

In the case of `COc1ccccc1NC(=O)CN(c1ccccc1OC)S(=O)(=O)c1ccccc1`, the inhibition is -0.319% (inactive).

For the molecule `O=C(CSc1nc2[nH]c(=O)[nH]c(=O)c2s1)Nc1cccc(F)c1`, the inhibition is -3.77% (inactive).

In the case of `CCOc1ncccc1C(=O)Nc1ccc(S(=O)(=O)Nc2nc(C)cc(C)n2)cc1`, the inhibition is -33.5% (inactive).

Consider `COC(=O)CCNc1ccc2c(c1)OCCO2`, for which the inhibition is 0.987% (inactive).

As for `O=C(CCNC(=O)c1ccc(Br)cc1)NCCCc1ccccc1`, the inhibition is 34.2% (active).

On to `Cc1cccc(C(=O)NCC(=O)OCC(=O)N(C)CC(=O)Nc2ccccc2Cl)c1`, for which the inhibition was -38.4% (inactive).

`CC(C)C[C@H](NC(=O)C1CCC(CNC(=O)[C@@H]2CCCN2C(=O)OC(C)(C)C)CC1)C(=O)O` (stereo partly specified): the inhibition is -15.8% (inactive).

Consider `COc1cc(C(CCN2CCN(c3ccccc3)CC2)c2c(OC)cc(OC)c3ccc(=O)oc23)cc(OC)c1OC` (stereo unspecified), for which the inhibition is 23% (inactive).

As to `CN(c1ccccc1)S(=O)(=O)c1cccc(NC(=O)Cc2ccc(Cl)cc2)c1`, the inhibition was -11.8% (inactive).

In the case of `Cc1ccc(NC(=O)NC(=O)c2ccccc2)cc1F`, the inhibition was -2% (inactive).

On to `CCN(CC(=O)Nc1ccc(NC(C)=O)cc1)C(=O)CSC(=S)N1CCCC1`, for which the inhibition was 12.7% (inactive).

Regarding `CN1C(=O)/C(=C\c2ccc(-c3ccccc3)o2)SC1=S`, the inhibition is 16.2% (inactive).

Consider `CN(C)CCn1c2c(c(SCC(=O)NCc3ccccc3)nc1=O)CCC2`, for which the inhibition is -8.18% (inactive).

As for `CN1CCN(CCCCOc2ccccc2-c2ccccc2)CC1`, the inhibition is 69.9% (active).

For `CC(=O)c1c(C)[nH]c(C(=O)OCC(=O)Nc2c(C)cccc2C)c1C`, the inhibition was -33.4% (inactive).

Consider `Cc1ccccc1NC(=O)COc1cccc2c1CCNC2=O`, for which the inhibition was -0.505% (inactive).

Turning to `O=C(CN1C(=O)CCC1=O)Nc1ccc(S(=O)(=O)N2CCOCC2)cc1`, the inhibition is 10.1% (inactive).

For the molecule `Cn1c(N)c(C(=O)COC(=O)COc2ccc(Cl)cc2)c(=O)n(C)c1=O`, the inhibition is 20.2% (inactive).

On to `COc1cc(C#Cc2ccc3cc(CCCO)oc(=O)c3c2)cc(OC)c1`, for which the inhibition is 7.69% (inactive).

As for `S=C(Nc1ccc(Br)cc1Cl)NC1CCN(Cc2ccccc2)CC1`, the inhibition was 70.2% (active).

In the case of `C[C@@H]1NC(=O)[C@@]2(C)[C@@H](c3ccccc3)[C@H]3COc4ccccc4[C@@H]3N2C1=O`, the inhibition is -7.78% (inactive).

For the molecule `CCCCN(C(=O)C1CCC1)c1c(N)n(Cc2ccccc2)c(=O)[nH]c1=O`, the inhibition is -6.33% (inactive).

For the molecule `CC(=O)N(C)c1ccc(NC(=O)Nc2cccc3ccccc23)cc1`, the inhibition is 11.1% (inactive).

For `COc1ccccc1C(=O)NCC(=O)OCC(=O)Nc1nnc(-c2ccccc2)o1`, the inhibition is 1.12% (inactive).

On to `CC(C)c1ccc2c(c1)c(SC(C)(C)C)c(CC(C)(C)C(=O)O)n2Cc1ccc(Cl)cc1`, for which the inhibition is 6.19% (inactive) and 47.1% (active).

For the molecule `CC(=O)c1sc(N)nc1C`, the inhibition is 9.17% (inactive).

On to `O=C1c2oc3ccccc3c(=O)c2C(c2cccc(O)c2)N1c1ccccn1` (stereo unspecified), for which the inhibition is 30.8% (active).

`COc1cc(OC)cc(C(=O)NC(=S)N2CCN(c3ccc(C(F)(F)F)cc3[N+](=O)[O-])CC2)c1`: the inhibition was 30% (active).

Regarding `CCCCC/C=C/C1=CC(=O)C[C@H](c2ccc(Cl)cc2)C1`, the inhibition is 3.21% (inactive).

With `COc1ccc(C(=O)NCc2ccc(Cl)cc2)cc1S(=O)(=O)N1CCCC1`, the inhibition is -28.1% (inactive).

Turning to `CCOC(=O)c1cc2sccc2n1Cc1ccc(C#N)cc1`, the inhibition was 31.1% (active).

In the case of `Cc1nn(CC(=O)N2CCCCC2)c(=O)c2nn(-c3ccccc3)c(C)c12`, the inhibition is 20.3% (inactive).

For `Cc1ccc(S(=O)(=O)N(C)C)cc1NC(=O)c1ccc(-n2cncn2)c([N+](=O)[O-])c1`, the inhibition was 2.81% (inactive).

`CC1CC(C)CN(CC(=O)Nc2ccc(S(N)(=O)=O)cc2)C1` (stereo unspecified): the inhibition was -1.67% (inactive).

In the case of `COc1ccc(C(=O)NCCc2ccc(S(N)(=O)=O)cc2)cc1OC`, the inhibition was 14% (inactive).

For the molecule `COc1cccc(C2=CC(=O)C[C@H](c3ccc(OC)c(OC)c3)C2)c1`, the inhibition was 9.37% (inactive).
